These results are taken from PubChem BioAssay AID740 (SRMLSC, 2007).

Screen size: about 96,000 compounds; about 65 (0.07%) were called active. The sample holds actives, similar compounds and a random draw of the others, so the mix is not that of the screen. Values without a mark were called inactive. Cut-off read from the data, not from the text of the source: active = inhibition above about 25%; inactive = the rest.

The assay in a line: unspecified inhibition readout at 50 µM (AID 740). The following applies: unspecified screen; stronger effect = higher value.
For the molecule `C=CCSc1nnc(-c2cccnc2)o1`, the inhibition is 33.1% (active). As to `CCS(=O)(=O)Nc1cc(-c2nc3cccnc3s2)ccc1C`, the inhibition was 0.46%.

For `COc1ccc(C2NC(=S)NC3=C2CCc2cc(OC)ccc23)cc1` (stereo unspecified), the inhibition result is “inactive”. Take `COc1ccc(-c2nc3nc(C)c(Cc4ccccc4)c(=O)n3[nH]2)cc1`: the inhibition was 10.2%.

Turning to `COc1ccc(NC(=O)CCN2CCCCCC2)c(OC)c1`, the inhibition was 0.25%. For `Cc1ccc(-c2csc3ncn(/N=C/N(C)C)c(=O)c23)o1` the value was 0.16%; for `COc1cccc(-c2nc(CS(=O)(=O)CC(=O)N3CCc4ccccc43)c(C)o2)c1`, “inactive”. With `Cc1ccc(S(=O)(=O)CC(N)=O)cc1`, the inhibition is 0.12%. For `N#Cc1ccccc1NC(=O)COC(=O)c1ccc2c(c1)OCCO2` the value was “inactive”; for `COc1ccc(S(=O)(=O)Nc2ccc(C)cc2)cc1N(C)S(=O)(=O)c1ccc(Cl)cc1`, “inactive”.

In the case of `COCCn1c(-c2cccs2)nc2c(c(=O)c3ccccc3n2C)c1=O`, the inhibition is 12.7%. For `CSc1nnc(-c2ccc(Cl)cc2Cl)o1`, the inhibition was 7.66%. Turning to `Cc1cc(NC(=O)c2noc3c2CCc2ccccc2-3)no1`, the inhibition result is “inactive”. For `COc1ccc(-c2noc(CCN3C(=O)c4ccccc4C3=O)n2)cc1OC` the value was 0.08%; for `CCS(=O)(=O)Nc1ccc(-c2ccc(NS(=O)(=O)CC)c(OC)c2)cc1OC`, 0.7%; for `Cc1cccc(NC(=O)Cc2cccs2)n1`, 0.37%.

In the case of `Cc1cc(NC(=O)CSc2nnc(CNc3ccc(F)cc3)n2C2CCCCC2)no1`, the inhibition is 26.7% (active). Take `CCOC(=O)CC(=O)CSc1nnc2sc3ccccc3n12`: the inhibition is 6.25%. On to `O=C1NCCCc2c1oc1ccc(O)cc21`, for which the inhibition was 38.5% (active). For `Cc1ccc(NC(=O)NCCCN2CCCC2=O)cc1` the value was 1.44%. For `C=CCNC(=S)Nc1cccc2ccccc12` the value was 0.02%; for `COc1ccccc1Cn1c(=O)[nH]c2cccnc21`, “inactive”. For `CC(=O)Nc1cccc(C(=O)Nc2ccccc2C(=O)O)c1` the value was 0.32%. Take `COc1cc(C(=O)N2CCC(c3nc(-c4cccnc4)no3)CC2)cc(OC)c1OC`: the inhibition entry is “inactive”. As for `CCn1c(SCc2nc(-c3ccccc3)no2)nnc1-c1cccs1`, the inhibition was 0.11%. To `COc1cc(C2C(C#N)=C(C)NC3=C2C(=O)c2ccccc23)cc(OC)c1OC` (stereo unspecified) belongs 3.83%; to `CC(C)(C)c1ccc(S(=O)(=O)n2c(CN3CCOCC3)nc3ccccc32)cc1`, 0.34%; to `O=C(NCc1ccco1)c1cc(S(=O)(=O)N2CCOCC2)ccc1Cl`, 0.08%. For `CCOC(=O)c1cnn(-c2ccccc2)c1-n1cccc1C(=O)C(=O)Nc1ccccc1C(F)(F)F` the value was 74.2% (active); for `OC(CN1CCOCC1)Cn1c(-c2cccc(Cl)c2)nc2ccccc21` (stereo unspecified), 1.12%.

As to `CCn1cc(C(=O)O)c(=O)c2cc(F)c(N3CCN(C(=O)Nc4ccccc4)CC3)cc21`, the inhibition was 1.47%. Regarding `CC1CC(C)CN(C(=O)COc2ccc(-c3nnco3)cc2)C1` (stereo unspecified), the inhibition entry is “inactive”. For `CC(C)(C)OC(=O)N[C@@H](Cc1ccccc1)c1nnc(SCC(=O)O)o1`, the inhibition is 0.84%. For the molecule `O=C(Nc1c(-c2ccccc2)nc2sccn12)c1ccccc1`, the inhibition was 48.5% (active).

In the case of `COc1ccccc1-c1nnc(Sc2nc([N+](=O)[O-])nn2C)o1`, the inhibition result was “inactive”. For the molecule `CCCCn1c(=O)c(C(=O)Nc2cnccn2)c(O)c2ccccc21`, the inhibition is 1.68%. For the molecule `Cc1cc(=O)n2c(-c3ccccc3C)n[nH]c2n1`, the inhibition was 0.44%. Consider `O=C(c1cc(-c2ccc(Cl)cc2)n(-c2cc(Cl)ccc2Cl)n1)N1CCOCC1`, for which the inhibition was 2.27%. For `Cc1ccccc1N(CC(=O)NC1CCCC1)C(=O)c1oc(C(C)(C)C)cc1C` the value was 2.02%; for `COCCCNC(=O)CCn1c(=O)c2ccccc2n(CC(=O)Nc2c(C)cccc2C)c1=O`, 1.13%; for `COc1ccc(NS(=O)(=O)c2ccc(OC)c(N(C)S(=O)(=O)c3ccc(Cl)cc3)c2)cc1`, 25.8% (active). Take `CCOC(=O)C1C(=O)NC(c2ccccc2)=NC1c1ccc(C(C)C)cc1` (stereo unspecified): the inhibition is 1.01%. On to `Cc1ccc(CSc2nnc(-c3cccnc3)o2)cc1`, for which the inhibition entry is “inactive”. For `O=c1c2ccccc2nc2c3ccccc3c(NCc3ccco3)nn12` the value was 0.85%; for `Oc1ccc2oc3c(c2c1)CCCC3`, “inactive”. For `COc1ccc(C2NC(=O)NC3=C2CCc2ccccc23)cc1` (stereo unspecified) the value was 66.1% (active); for `Cc1cc2oc(C(=O)Nc3cccnc3)c(C)c2cc1C`, “inactive”; for `CCOC(=O)c1cnc(SCC(=O)N2CCc3ccccc32)nc1N`, “inactive”.

On to `O=C(CSc1ccc2nnc(-c3ccncc3)n2n1)NCc1ccco1`, for which the inhibition is 28.9% (active). As to `COc1ccc(OC)c(-n2c(SCC(=O)Nc3cc(C)on3)nnc2-c2c[nH]c3ccccc23)c1`, the inhibition was 25.7% (active). For `CCc1ccc(/C=C/C(=O)c2c(C)cc(C)[nH]c2=O)cc1`, the inhibition is 24.9%.

Take `COC(=O)c1nc(-c2ccc(C)cc2)oc1N(C)C`: the inhibition entry was “inactive”. For `Cc1cc(Oc2ccc(C#N)cc2)nc(N2CCOCC2)n1` the value was “inactive”; for `NC(=O)c1c(NC(=O)CSc2nnc(Cc3ccccc3)n2Cc2ccco2)sc2c1CCC2`, 27% (active). Take `Clc1ccc(Nc2ncnc3c2cnn3-c2ccccc2)cc1`: the inhibition entry is “inactive”. To `O=C(NCc1cccs1)c1ccc(N2CCCCC2)nc1` belongs 26% (active).

In the case of `Cc1cc(C)n(S(=O)(=O)Cc2ccccc2)n1`, the inhibition is 0.57%.

With `CN1c2ccccc2C(O)=C(C(=S)Nc2ccccc2)S1(=O)=O`, the inhibition result was “inactive”. Consider `Cc1nc2scc(-c3ccccc3)c2c(=O)n1/N=C/c1ccco1`, for which the inhibition result was “inactive”.

For `CCOC(=O)CSc1nnc(C2CCCCC2)n1C`, the inhibition entry was “inactive”. For `CCC(NS(=O)(=O)c1ccc(OC)cc1)C(=O)NCCC1=CCCCC1` (stereo unspecified) the value was 0.42%; for `Cn1c2ccccc2c(=O)c2c(=O)n(C3CCCCC3)c(-c3cccs3)nc21`, 47.1% (active); for `COc1ccc([C@H]2[C@H](C(=O)C(C)(C)C)N3N=Cc4ccccc4C3[C@]23N=C(c2ccccc2)OC3=O)cc1` (stereo partly specified), “inactive”. For `CCS(=O)(=O)Nc1cccc(-c2nc3cccnc3s2)c1C` the value was 28.6% (active); for `CN1CCN(c2nc(-c3ccc(Br)cc3)nnc2-c2ccccc2)CC1`, “inactive”.

Turning to `CN1c2ccccc2C(O)=C(C(=O)Nc2ccccc2)S1(=O)=O`, the inhibition entry was “inactive”.

Broadly, the inhibition is the percentage by which the read-out fell short of the control.
